According to PubChem BioAssay (NCI):
This is part of a sample that, as a whole, favours compounds with a hit. Of some 83,000 tested, about 20% had one in any assay.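 Interpretation: 100, growth as untreated; towards 0, rising growth inhibition; 0, no net growth; 0 to -100, cell death. Compounds scoring below 10 were considered active.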 A number with no mark means an inactive call. The source made the active and inactive calls.

Experiments:
Assay in all cases: NCI-60 one-dose screen, 48 h (100 = growth as untreated, 0 = no growth, -100 = all killed)
Conditions in all cases: 10 µM unless noted
DU-145 prostate = tested on: DU-145 prostate
K-562 leukemia = tested on: K-562 leukemia
MALME-3M melanoma = tested on: MALME-3M melanoma
MDA-MB-231 breast = tested on: MDA-MB-231 breast
RXF 393 renal = tested on: RXF 393 renal
SF-268 CNS = tested on: SF-268 CNS
SF-295 CNS = tested on: SF-295 CNS
SF-539 CNS = tested on: SF-539 CNS
UACC-257 melanoma = tested on: UACC-257 melanoma
M14 melanoma = tested on: M14 melanoma
HCT-15 colon = tested on: HCT-15 colon
HT29 colon = tested on: HT29 colon
SNB-75 CNS = tested on: SNB-75 CNS
SNB-19 CNS = tested on: SNB-19 CNS
U251 CNS = tested on: U251 CNS
PC-3 prostate = tested on: PC-3 prostate
SK-MEL-5 melanoma = tested on: SK-MEL-5 melanoma
UACC-62 melanoma = tested on: UACC-62 melanoma
LOX IMVI melanoma = tested on: LOX IMVI melanoma
SK-MEL-28 melanoma = tested on: SK-MEL-28 melanoma

| SMILES | growth (DU-145 prostate) | growth (K-562 leukemia) | growth (MALME-3M melanoma) | growth (MDA-MB-231 breast) | growth (RXF 393 renal) | growth (SF-268 CNS) | growth (SF-295 CNS) | growth (SF-539 CNS) | growth (UACC-257 melanoma) | growth (M14 melanoma) | growth (HCT-15 colon) | growth (HT29 colon) | growth (SNB-75 CNS) | growth (SNB-19 CNS) | growth (U251 CNS) | growth (PC-3 prostate) | growth (SK-MEL-5 melanoma) | growth (UACC-62 melanoma) | growth (LOX IMVI melanoma) | growth (SK-MEL-28 melanoma) |
| --- | --- | --- | --- | --- | --- | --- | --- | --- | --- | --- | --- | --- | --- | --- | --- | --- | --- | --- | --- | --- |
| O=C(NCCN1CCC(O)CC1)c1cc2c(o1)C(=O)c1ccccc1C2=O | -97.6% (active) | 2.8% (active) | -99.2% (active) | -24.6% (active) | -99% (active) | -54.8% (active) | -96.2% (active) | -97.5% (active) | -86.9% (active) | -85.3% (active) | -80.8% (active) | -5.34% (active) | -98.5% (active) | -98.1% (active) | -88.1% (active) | -28.4% (active) | -99.2% (active) | -89.4% (active) | -89.3% (active) | -74.3% (active) |
| C=C(C)[C@@H]1CC[C@]2(CO)CC[C@]3(C)[C@H](CC[C@@H]4[C@@]5(C)C=C(C#N)C(=O)C(C)(C)[C@@H]5CC[C@]43C)[C@@H]12 | 18.9% | 7.75% (active) | 32.9% | 15.9% | -61.2% (active) | 25.4% | -2.71% (active) | 20.5% | 4.1% (active) | 15.8% | 3.8% (active) | 8.33% (active) | 52.1% | 18.5% | 9.63% (active) | 6.8% (active) | 12% | -33% (active) | – | 20.9% |
| CN1CCN(CCCOc2ccc3nc(Nc4cc(Cl)cc(Cl)c4)ccc3c2)CC1 | -84.1% (active) | -61.8% (active) | -54.4% (active) | -73.2% (active) | -60.6% (active) | -78.9% (active) | -75.9% (active) | -86.5% (active) | -81.5% (active) | -62.2% (active) | -87.6% (active) | -94.4% (active) | -94.5% (active) | -76.2% (active) | -87.5% (active) | -57.8% (active) | -94.9% (active) | -81.5% (active) | -94.4% (active) | -87.2% (active) |
| CS(=O)(=O)c1ccc(-c2nc3cc(Cl)ccc3n2CC(=O)N/N=C/c2ccc(Cl)cc2)cc1 | 70.1% | 17% | 46.6% | 48.9% | -25.1% (active) | 50.2% | -36.9% (active) | -3.48% (active) | 67.7% | 61.2% | 72.6% | 36.2% | 42.1% | 51.3% | 30.5% | 45.5% | 23.1% | 56.2% | 30.7% | 43.6% |
| CCN1CCN(c2ccc(Nc3cc(-c4cccnc4Nc4c(Cl)c(OC)cc(OC)c4Cl)ncn3)cc2)CC1 | 62.9% | 44.5% | 76.2% | 85.8% | 34.3% | 65.1% | 79.5% | 47.1% | 91.6% | 72.9% | 63.3% | 31.9% | 42.8% | 81% | 71.6% | 55.3% | 74% | 85.9% | 44.7% | 100% |
| CN1CCN(C(=O)[C@]23CCC(C)(C)C[C@@H]2C2=CC[C@@H]4[C@@]5(C)Cc6c([nH]c7ccccc67)C(C)(C)[C@@H]5CC[C@@]4(C)[C@]2(C)CC3)CC1 | 84.6% | 66.1% | 90.2% | 79% | 80.1% | 84.6% | 92.2% | 76.7% | 86.1% | 78% | 81.5% | 71.3% | 56.6% | 91.8% | 78.3% | 64.8% | 94% | 95.9% | 77.4% | 89.6% |
| Cc1cc(Cl)nc(N(CCCNc2ccnc3cc(Cl)ccc23)Cc2ccccn2)n1 | 66.2% | 4.3% (active) | 73.2% | 53.4% | 41.8% | 74.6% | 38.9% | 38.9% | 53.5% | 44.4% | 35.2% | 10.2% | 64.1% | 66.5% | 43.9% | 54.2% | 34.1% | 55.9% | – | 68% |
| CCCN1CCN(c2ccc3nc(-c4ccc5nc(-c6cc(OC)c(OC)c(OC)c6)[nH]c5c4)[nH]c3c2)CC1 | 109% | 59.5% | 7.58% (active) | 98.4% | 15.6% | 75.6% | 65.9% | 59.6% | 71.7% | 63.9% | 99.5% | 58% | 43.6% | 69.8% | 66.3% | 70.7% | 41.3% | 35.8% | 67.3% | 57.8% |
| CCCCCCCC/C=C/CCCCCCCC1=NCC[N+]1(CCO)CCO | 78.9% | 32.7% | 96.2% | 56.6% | 50.1% | 75.2% | 79.6% | 90.3% | 104% | 71.4% | 80.6% | 13% | 63.2% | 73.7% | 36.1% | 31.9% | 77.9% | – | 52% | 96.3% |
| C=C(CNCCc1ccc(O)cc1)[C@@H]1CC[C@]2(COC3CCCCO3)CC[C@]3(C)[C@H](CC[C@@H]4[C@@]5(C)CCC(N)C(C)(C)[C@@H]5CC[C@]43C)[C@@H]12 (stereo partly specified) | -88.9% (active) | -73% (active) | -83.9% (active) | -92.2% (active) | -83.9% (active) | -71.6% (active) | -88% (active) | -94.9% (active) | -80.7% (active) | -88.6% (active) | -93% (active) | -93.8% (active) | -88% (active) | -85.8% (active) | -91.7% (active) | -91% (active) | -97.9% (active) | -87% (active) | – | -94.9% (active) |
| CCN(CC)N=Nc1nn(C(=O)Nc2ccc(Cc3ccccc3)cc2)c2ccc(Cl)cc12 | 70.5% | 22.3% | 139% | 102% | 116% | 76% | 8.57% (active) | 77.7% | 55.5% | 22% | 43.6% | 61.8% | 88.8% | 67.2% | 93.4% | 69.6% | 56.6% | 8.7% (active) | – | 70.8% |
| C=C1c2c(C)nn(-c3ccc(S(N)(=O)=O)cc3)c2N(C)C23CC1C1(C)c4c(C)nn(-c5ccc(S(N)(=O)=O)cc5)c4N(C)C(C)(CC12)C3 (stereo unspecified) | 43.6% | 29.9% | 61.6% | 39.6% | 33.3% | 42.2% | 30.1% | 57.1% | 49% | 20.6% | 14.6% | 13.6% | 76% | 43% | 24.7% | 23.6% | 45.5% | 37.5% | – | 30.7% |
| N#C/C(=C\c1ccc2c(c1)OCO2)n1nnc2ccccc21 | -38% (active) | 14.2% | 25.8% | -31.9% (active) | -44.8% (active) | 22.9% | -5.56% (active) | -61.4% (active) | 64.4% | 2.76% (active) | 9% (active) | 11.5% | -49.7% (active) | 19.8% | 13% | 12.5% | 20.4% | 20% | – | 25.8% |
| COc1ccc(Oc2nc(Nc3ccc(N4CCOCC4)nc3)ncc2NC(=O)c2cc(OC)cc(OC)c2)cc1 | 89.6% | 49.8% | 107% | 81.9% | 58.6% | 82.2% | 83.7% | 78.2% | 89.7% | 72.8% | 52.9% | 77.8% | 70.6% | 80.6% | 84.2% | 67.9% | 70.9% | 69.3% | – | 79.8% |
| CCNCCNc1cc(-c2ccc(Cl)cc2)c(C#N)c2nc3ccccc3n12 | 26.4% | -48.1% (active) | -80.2% (active) | -57.4% (active) | -82.9% (active) | -12.6% (active) | -77.6% (active) | -91.4% (active) | -79.4% (active) | -70.7% (active) | -78.5% (active) | -32.2% (active) | -76.6% (active) | 36% | -53.2% (active) | 27.2% | -99.4% (active) | – | -77.4% (active) | -90.2% (active) |
